Common to all, as to assay: PBM; 200 nM protein, PBS
What all share (details): dsDNA, one strand shown

For assay [1], the target named is HOXD13 (Homo sapiens, UniProt P35453 263-343, T313R).
Assay [2] addresses HOXD13 (Homo sapiens, UniProt P35453 263-343).
For assay [3], the target named is HOXD13 (Homo sapiens, UniProt P35453 263-343, T313A).
For another assay, the target named is CRX (Homo sapiens, UniProt O43186 26-111, R41L).
For assay [4], the target named is ALX3 (Homo sapiens, UniProt O95076 139-225, N203S).
Assay [5] addresses T1, NKX2-6 (Homo sapiens, UniProt A6NCS4 118-204).
T1 sequence: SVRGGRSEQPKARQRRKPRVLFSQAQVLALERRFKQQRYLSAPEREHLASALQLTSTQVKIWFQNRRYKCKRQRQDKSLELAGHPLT

In assay [6] the target is T2, NKX2-6 (Homo sapiens, UniProt A6NCS4 118-204, F151L).
T2 sequence: T1 sequence with F34L

Assay [7] concerns the target ALX3 (Homo sapiens, UniProt O95076 139-225).
For assay [8], the target named is ALX3 (Homo sapiens, UniProt O95076 139-225, L168Q).
For assay [9], the target named is VAX1 (Homo sapiens, UniProt Q5SQQ9 86-172).
The target of assay [10] is VAX1 (Homo sapiens, UniProt Q5SQQ9 86-172, T142I).
For assay [11], the target named is VAX1 (Homo sapiens, UniProt Q5SQQ9 86-172, K157R).
A further assay deals with PITX2 (Homo sapiens, UniProt Q99697 72-157).

Changes are numbered by the printed parent chain.

HOXD13 (Homo sapiens, UniProt P35453 263-343, T313R), sequence (P35453 263-343 T313R): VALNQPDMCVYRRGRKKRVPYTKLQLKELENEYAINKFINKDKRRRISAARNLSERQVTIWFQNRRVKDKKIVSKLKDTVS
HOXD13 (Homo sapiens, UniProt P35453 263-343, T313A), sequence (P35453 263-343 T313A): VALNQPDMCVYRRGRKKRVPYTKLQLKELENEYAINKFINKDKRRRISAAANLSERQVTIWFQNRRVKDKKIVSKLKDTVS
HOXD13 (Homo sapiens, UniProt P35453 263-343), sequence (P35453 263-343): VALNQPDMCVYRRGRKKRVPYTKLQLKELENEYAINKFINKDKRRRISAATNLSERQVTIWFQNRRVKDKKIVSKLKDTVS
ALX3 (Homo sapiens, UniProt O95076 139-225, N203S), sequence (O95076 139-225 N203S): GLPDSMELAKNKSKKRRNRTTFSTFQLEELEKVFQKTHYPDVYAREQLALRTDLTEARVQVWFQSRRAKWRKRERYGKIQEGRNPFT
VAX1 (Homo sapiens, UniProt Q5SQQ9 86-172), sequence (Q5SQQ9 86-172): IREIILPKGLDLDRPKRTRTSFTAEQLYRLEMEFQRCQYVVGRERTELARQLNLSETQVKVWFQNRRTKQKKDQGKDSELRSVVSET
ALX3 (Homo sapiens, UniProt O95076 139-225, L168Q), sequence (O95076 139-225 L168Q): as the sequence (O95076 139-225 N203S) above, with L30Q, S65N counted along it
VAX1 (Homo sapiens, UniProt Q5SQQ9 86-172, K157R), sequence (Q5SQQ9 86-172 K157R): as the sequence (Q5SQQ9 86-172) above, with K72R counted along it
VAX1 (Homo sapiens, UniProt Q5SQQ9 86-172, T142I), sequence (Q5SQQ9 86-172 T142I): as the sequence (Q5SQQ9 86-172) above, with T57I counted along it
ALX3 (Homo sapiens, UniProt O95076 139-225), sequence (O95076 139-225): as the sequence (O95076 139-225 N203S) above, with S65N counted along it
CRX, sequence (O43186 26-111 R41L): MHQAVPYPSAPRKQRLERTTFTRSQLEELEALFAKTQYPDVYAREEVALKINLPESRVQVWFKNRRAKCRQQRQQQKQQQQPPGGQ

Regarding GGCCCACC, the binding signal is 9.47 upbm affinity estimate (log intensity, higher = more binding, comparable within an allelic series) with HOXD13 [1]; 9.38 upbm affinity estimate (log intensity, higher = more binding, comparable within an allelic series) with HOXD13 [2]; 9.5 upbm affinity estimate (log intensity, higher = more binding, comparable within an allelic series) with HOXD13 [3].

With CTATAAAG, the binding signal is 10.8 upbm affinity estimate (log intensity, higher = more binding, comparable within an allelic series) in the assay with HOXD13 [1]; 11.9 upbm affinity estimate (log intensity, higher = more binding, comparable within an allelic series) with HOXD13 [2]; 11.6 upbm affinity estimate (log intensity, higher = more binding, comparable within an allelic series) in the assay with HOXD13 [3].

For the sequence TCGGCCCA, the binding signal is 9.58 upbm affinity estimate (log intensity, higher = more binding, comparable within an allelic series) in the assay with HOXD13 [1]; 9.62 upbm affinity estimate (log intensity, higher = more binding, comparable within an allelic series) with HOXD13 [2]; 9.55 upbm affinity estimate (log intensity, higher = more binding, comparable within an allelic series) with HOXD13 [3].

As to GCTGCGCA, the binding signal was 9.55 upbm affinity estimate (log intensity, higher = more binding, comparable within an allelic series) in the assay with HOXD13 [1]; 9.53 upbm affinity estimate (log intensity, higher = more binding, comparable within an allelic series) in the assay with HOXD13 [2]; 9.77 upbm affinity estimate (log intensity, higher = more binding, comparable within an allelic series) with HOXD13 [3].

With GGCCCGAA, the binding signal in the assay with HOXD13 [1] is 9.5 upbm affinity estimate (log intensity, higher = more binding, comparable within an allelic series); with HOXD13 [2] it was 9.42 upbm affinity estimate (log intensity, higher = more binding, comparable within an allelic series); in the assay with HOXD13 [3], 9.59 upbm affinity estimate (log intensity, higher = more binding, comparable within an allelic series).

Turning to GCTCGTAA, the binding signal in the assay with HOXD13 [1] is 10.6 upbm affinity estimate (log intensity, higher = more binding, comparable within an allelic series); in the assay with HOXD13 [2] it was 11.9 upbm affinity estimate (log intensity, higher = more binding, comparable within an allelic series); with HOXD13 [3], 11.7 upbm affinity estimate (log intensity, higher = more binding, comparable within an allelic series).

For the sequence CCCTGGAG, the binding signal with HOXD13 [1] is 9.64 upbm affinity estimate (log intensity, higher = more binding, comparable within an allelic series); in the assay with HOXD13 [2] it was 9.55 upbm affinity estimate (log intensity, higher = more binding, comparable within an allelic series); in the assay with HOXD13 [3], 9.78 upbm affinity estimate (log intensity, higher = more binding, comparable within an allelic series).

AGCCGGCC: the binding signal in the assay with HOXD13 [1] is 9.49 upbm affinity estimate (log intensity, higher = more binding, comparable within an allelic series); with HOXD13 [2], 9.41 upbm affinity estimate (log intensity, higher = more binding, comparable within an allelic series); with HOXD13 [3] it was 9.49 upbm affinity estimate (log intensity, higher = more binding, comparable within an allelic series).

Consider CGCAGCCC, for which the binding signal in the assay with HOXD13 [1] was 9.49 upbm affinity estimate (log intensity, higher = more binding, comparable within an allelic series); with HOXD13 [2], 9.55 upbm affinity estimate (log intensity, higher = more binding, comparable within an allelic series); with HOXD13 [3], 9.57 upbm affinity estimate (log intensity, higher = more binding, comparable within an allelic series).

With GTTTAATA, the binding signal with HOXD13 [1] is 10.8 upbm affinity estimate (log intensity, higher = more binding, comparable within an allelic series); with HOXD13 [2], 11.8 upbm affinity estimate (log intensity, higher = more binding, comparable within an allelic series); with HOXD13 [3] it was 11.6 upbm affinity estimate (log intensity, higher = more binding, comparable within an allelic series).

CATATAAA: the binding signal with HOXD13 [1] is 10.9 upbm affinity estimate (log intensity, higher = more binding, comparable within an allelic series); in the assay with HOXD13 [2] it was 12.1 upbm affinity estimate (log intensity, higher = more binding, comparable within an allelic series); in the assay with HOXD13 [3], 11.9 upbm affinity estimate (log intensity, higher = more binding, comparable within an allelic series).

For the sequence CTACGTAG, the binding signal with HOXD13 [1] is 9.84 upbm affinity estimate (log intensity, higher = more binding, comparable within an allelic series); in the assay with HOXD13 [2], 9.97 upbm affinity estimate (log intensity, higher = more binding, comparable within an allelic series); with HOXD13 [3], 9.71 upbm affinity estimate (log intensity, higher = more binding, comparable within an allelic series).

For GCCGGTGA, the binding signal with HOXD13 [1] was 9.57 upbm affinity estimate (log intensity, higher = more binding, comparable within an allelic series); with HOXD13 [2] it was 9.7 upbm affinity estimate (log intensity, higher = more binding, comparable within an allelic series); in the assay with HOXD13 [3] it was 9.88 upbm affinity estimate (log intensity, higher = more binding, comparable within an allelic series).

As for GTTATTAA, the binding signal with CRX was 10.4 upbm affinity estimate (log intensity, higher = more binding, comparable within an allelic series); with ALX3 [4] it was 8.66 upbm affinity estimate (log intensity, higher = more binding, comparable within an allelic series).

CAGGCACA: the binding signal with NKX2-6 [5] was 9.47 upbm affinity estimate (log intensity, higher = more binding, comparable within an allelic series); with NKX2-6 [6], 9.38 upbm affinity estimate (log intensity, higher = more binding, comparable within an allelic series).

ACTTACAT: the binding signal in the assay with NKX2-6 [5] is 11.6 upbm affinity estimate (log intensity, higher = more binding, comparable within an allelic series); with ALX3 [7], 8.97 upbm affinity estimate (log intensity, higher = more binding, comparable within an allelic series); with ALX3 [8] it was 8.46 upbm affinity estimate (log intensity, higher = more binding, comparable within an allelic series); in the assay with NKX2-6 [6] it was 9.95 upbm affinity estimate (log intensity, higher = more binding, comparable within an allelic series).

On to CGCTCGGC, for which the binding signal with NKX2-6 [5] was 9.08 upbm affinity estimate (log intensity, higher = more binding, comparable within an allelic series); with VAX1 [9], 6.93 upbm affinity estimate (log intensity, higher = more binding, comparable within an allelic series); with NKX2-6 [6], 9.38 upbm affinity estimate (log intensity, higher = more binding, comparable within an allelic series); with VAX1 [10], 6.99 upbm affinity estimate (log intensity, higher = more binding, comparable within an allelic series); in the assay with VAX1 [11] it was 6.71 upbm affinity estimate (log intensity, higher = more binding, comparable within an allelic series).

As for ACCAGAGC, the binding signal with NKX2-6 [5] was 9.39 upbm affinity estimate (log intensity, higher = more binding, comparable within an allelic series); with NKX2-6 [6], 9.5 upbm affinity estimate (log intensity, higher = more binding, comparable within an allelic series).

On to CGTCCTGC, for which the binding signal is 9 upbm affinity estimate (log intensity, higher = more binding, comparable within an allelic series) with NKX2-6 [5]; 7.8 upbm affinity estimate (log intensity, higher = more binding, comparable within an allelic series) in the assay with PITX2; 9.34 upbm affinity estimate (log intensity, higher = more binding, comparable within an allelic series) with NKX2-6 [6].

For the sequence ATCCGCAG, the binding signal in the assay with NKX2-6 [5] was 9.55 upbm affinity estimate (log intensity, higher = more binding, comparable within an allelic series); with NKX2-6 [6], 9.47 upbm affinity estimate (log intensity, higher = more binding, comparable within an allelic series).

Turning to TAAGAAGA, the binding signal with NKX2-6 [5] is 11.5 upbm affinity estimate (log intensity, higher = more binding, comparable within an allelic series); with NKX2-6 [6], 9.88 upbm affinity estimate (log intensity, higher = more binding, comparable within an allelic series).

Regarding CACTCTGG, the binding signal was 11.6 upbm affinity estimate (log intensity, higher = more binding, comparable within an allelic series) in the assay with NKX2-6 [5] and 9.66 upbm affinity estimate (log intensity, higher = more binding, comparable within an allelic series) in the assay with NKX2-6 [6].

As for CGGTGGCC, the binding signal with NKX2-6 [5] was 9.03 upbm affinity estimate (log intensity, higher = more binding, comparable within an allelic series); in the assay with NKX2-6 [6] it was 9.22 upbm affinity estimate (log intensity, higher = more binding, comparable within an allelic series).

With CCGGCACC, the binding signal with NKX2-6 [5] is 9.34 upbm affinity estimate (log intensity, higher = more binding, comparable within an allelic series); with NKX2-6 [6], 9.34 upbm affinity estimate (log intensity, higher = more binding, comparable within an allelic series).

As for AAATACTC, the binding signal with NKX2-6 [5] is 11.4 upbm affinity estimate (log intensity, higher = more binding, comparable within an allelic series); in the assay with NKX2-6 [6] it was 9.88 upbm affinity estimate (log intensity, higher = more binding, comparable within an allelic series).

Take CGGGATCC: the binding signal is 9.34 upbm affinity estimate (log intensity, higher = more binding, comparable within an allelic series) with NKX2-6 [5] and 9.34 upbm affinity estimate (log intensity, higher = more binding, comparable within an allelic series) in the assay with NKX2-6 [6].

As for GTTAAGTA, the binding signal in the assay with NKX2-6 [5] was 13.5 upbm affinity estimate (log intensity, higher = more binding, comparable within an allelic series); with NKX2-6 [6] it was 10.8 upbm affinity estimate (log intensity, higher = more binding, comparable within an allelic series).

Consider CCGTTGGC, for which the binding signal was 9.2 upbm affinity estimate (log intensity, higher = more binding, comparable within an allelic series) in the assay with NKX2-6 [5] and 9.41 upbm affinity estimate (log intensity, higher = more binding, comparable within an allelic series) in the assay with NKX2-6 [6].

On to AAGGGTCA, for which the binding signal with NKX2-6 [5] is 11.8 upbm affinity estimate (log intensity, higher = more binding, comparable within an allelic series); with NKX2-6 [6], 10 upbm affinity estimate (log intensity, higher = more binding, comparable within an allelic series).

With AGACGGCC, the binding signal with NKX2-6 [5] was 9.28 upbm affinity estimate (log intensity, higher = more binding, comparable within an allelic series); in the assay with NKX2-6 [6], 9.16 upbm affinity estimate (log intensity, higher = more binding, comparable within an allelic series).

(Values after article PMC11006913.)
